Experimental data as given in PubChem BioAssay (EPA / NIEHS).
Inconclusive results are not listed. The source made the active and inactive calls. Rule for the calls: active = hit-call score of the fitted dose curve at least 0.9, where 1 is the maximum; inconclusive = response in the unintended direction; inactive = score below 0.9.

Assays:
[1] = TOX21_p53_BLA_p3_viability: Viability Assessment in the Tox21 HCT-116 p53 Agonism Beta-lactamase Assay, Phase 3 (AID 2283593);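 note: cells exposed to compound for 16 h before reading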
Method in brief: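 HCT-116 cells (4000/well) rested 5 h at 37C, then got DMSO compounds by pin tool (217-fold dilution) for 16 h at 37C, 5% CO2. After the bla read, CellTiter-Glo was added and luminescence read at 30 min, room temperature.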

[2] = target: Cellular tumor antigen p53 (Homo sapiens) (UniProt P04637); experiment: TOX21_p53_BLA_p3_ratio: Tox21 HCT-116 p53 Agonism Beta-lactamase Assay, Ratio, Phase 3 (AID 2283596)
Chain of Cellular tumor antigen p53 (Homo sapiens) (P04637 whole entry, looked up): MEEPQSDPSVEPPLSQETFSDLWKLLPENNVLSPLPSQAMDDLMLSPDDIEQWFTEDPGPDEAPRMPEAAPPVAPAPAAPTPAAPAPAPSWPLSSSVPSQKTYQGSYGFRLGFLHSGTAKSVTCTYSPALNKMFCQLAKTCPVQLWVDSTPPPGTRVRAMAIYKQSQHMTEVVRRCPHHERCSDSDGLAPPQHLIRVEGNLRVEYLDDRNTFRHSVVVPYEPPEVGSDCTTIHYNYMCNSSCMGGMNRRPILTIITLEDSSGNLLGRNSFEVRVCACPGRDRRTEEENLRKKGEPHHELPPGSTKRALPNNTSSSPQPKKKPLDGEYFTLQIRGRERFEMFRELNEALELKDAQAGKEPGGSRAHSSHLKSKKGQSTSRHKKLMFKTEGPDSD
Method in brief: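 HCT116 p53-bla cells (4000/well) given compound in DMSO (217-fold dilution) after 5 h, incubated 16 h at 37C. CCF4-AM substrate 2 h at room temperature; 460/530 nm emission ratio, gain fitted against DMSO.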

[3] = target: Cellular tumor antigen p53 (Homo sapiens) (UniProt P04637); experiment: TOX21_p53_BLA_p5_ratio: Tox21 HCT-116 p53 Agonism Beta-lactamase Assay, Ratio, Phase 5 (AID 2283599)
Method in brief: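 HCT-116 cells carrying a p53-inducible beta-lactamase reporter were seeded at 4000 cells/well and dosed after 5 h with compound in DMSO (217-fold dilution). After 16 h at 37C, CCF4-AM substrate was added for 2 h, and the 460/530 nm emission ratio was scored as gain-of-signal versus DMSO.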

[4] = TOX21_p53_BLA_p5_viability: Viability Assessment in the Tox21 HCT-116 p53 Agonism Beta-lactamase Assay, Phase 5 (AID 2283600)
Method in brief: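 4000 cells/well; 5 h pre-incubation; DMSO compounds pin-transferred, 217-fold dilution; 16 h, 37C/5% CO2; CCF4-AM 2 h RT; CellTiter-Glo 30 min RT; luminescence.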

[5] = target: Cellular tumor antigen p53 (Homo sapiens) (UniProt P04637); experiment: TOX21_p53_BLA_p4_ratio: Tox21 HCT-116 p53 Agonism Beta-lactamase Assay, Ratio, Phase 4 (AID 2283601)
Method in brief: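 HCT116 cells carrying an inducible beta-lactamase reporter were plated at 4000 cells/well, rested 5 h, then exposed to compounds in DMSO (217-fold dilution) for 16 h at 37C. CCF4-AM substrate was loaded 2 h at room temperature; 460/530 nm emission ratio scored gain-of-signal versus DMSO.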

[6] = Tanguay_ZF_120hpf_MORT_legacy: (Legacy) Oregon State University Tanguay Lab 120 Hour Post-fertilization zebrafish Assay for Mortality (AID 2283633);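 for AC50: fitted as increase in binary mortality versus DMSO negative control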
Method in brief: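 5D WT zebrafish, chorion removed 4 hpf; 1 embryo/well from 6 hpf; static exposure to 120 hpf, 28C, dark, sealed. Final DMSO 0.64%. Readout: binary mortality, brightfield, 24 + 120 hpf; DMSO as negative control.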

[7] = Tanguay_ZF_120hpf_YSE_legacy: (Legacy) Oregon State University Tanguay Lab 120 Hour Post-fertilization zebrafish Assay for Yolk Sac Edema (AID 2283634);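 for AC50: actives raise the incidence of yolk sac edema above the DMSO baseline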
Method in brief: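 Dechorionate (pronase, 4 hpf) → place one 6 hpf embryo per well → static compound exposure, sealed and foil-covered, 28C, to 120 hpf → record yolk sac edema as present or absent. Final DMSO 0.64%.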

[8] = Tanguay_ZF_120hpf_AXIS_legacy: (Legacy) Oregon State University Tanguay Lab 120 Hour Post-fertilization zebrafish Assay for Body Axis Malformation (AID 2283635);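 for AC50: potency for an increased fraction of larvae scored with body axis malformation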
Method in brief: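 Chorion is removed with pronase at 4 hpf, then single 6 hpf embryos are dosed (final DMSO 0.64%) and held statically at 28C in sealed, foil-covered plates. At 120 hpf body axis malformation is recorded as present or absent.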

[9] = Tanguay_ZF_120hpf_EYE_legacy: (Legacy) Oregon State University Tanguay Lab 120 Hour Post-fertilization zebrafish Assay for Eye Malformation (AID 2283636);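 note: binary presence or absence of eye malformation scored by brightfield in 120 hpf larvae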
Method in brief: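 Dechorionated wild-type Tropical 5D zebrafish embryos were exposed statically from 6 hpf, one per well, to 120 hpf at 28C in sealed, foil-covered plates with 0.64% DMSO. Eye malformation was scored present/absent by brightfield microscopy against DMSO controls.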

[10] = TOX21_p53_BLA_p4_viability: Viability Assessment in the Tox21 HCT-116 p53 Agonism Beta-lactamase Assay, Phase 4 (AID 2283597);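 note: hits lower the luminescence signal meaning cytotoxicity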
Method in brief: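 Cells plated, 5 h pre-incubation; DMSO compounds pinned (217-fold dilution); 16 h, 37C/5% CO2; CCF4-AM 2 h RT; CellTiter-Glo 30 min RT; luminescence read.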

Measured: AC50

c1ccc(C[n+]2cccc3ccccc32)cc1
not listed: [10]
inactive: all other assays above

O=C1O[C@H]([C@@H](O)CO)C(O)=C1O
not listed: [4] | [7]
inactive: all other assays above

CCCCCc1ccc(N)cc1
not listed: [3] | [4] | [9]
inactive: all other assays above

CN(C[C@@H](CC[N+]12CCC(C3CCCCC3)(CC1)CC2)c1ccc(Cl)c(Cl)c1)C(=O)c1cc(C(F)(F)F)cc(C(F)(F)F)c1
inactive: [7] | [8] | [9]
active: [1] 58.7 µM | [2] 87 µM | [10] 14.8 µM | [3] 77.8 µM | [5] 27.5 µM | [6] 25.5 µM

CCCCCCCC[Si](OCC)(OCC)OCC
inactive: [1] | [2] | [3] | [5] | [6] | [8]

CCO[Si](CCCNC(N)=O)(OCC)OCC
not listed: [4] | [7] | [10]
inactive: all other assays above

CCCCOC(=O)c1ccc(O)cc1
active: [7] 51.7 µM | [8] 45.1 µM | [9] 41.1 µM
not listed: [4]
inactive: all other assays above

OC12N=C(c3ccccc3)SC1Cc1cc(Cl)ccc12 (stereo not drawn)
active: [10] 66.6 µM | [5] 86.6 µM | [7] 47.3 µM | [8] 50 µM | [9] 11.1 µM
inactive: [3] | [6]

O=C(OCCCCCCOC(=O)c1ccccc1)c1ccccc1
inactive: [10] | [3] | [5] | [6] | [7] | [8]

Cc1occc1C(=O)Nc1ccc(C(=O)N2CCC(F)(F)/C(=C\C(=O)N3CCC(N4CCCCC4)CC3)c3ccccc32)cc1
not listed: [5] | [10]
inactive: all other assays above

O=c1[nH]sc2ccccc12
not listed: [4] | [8]
inactive: all other assays above

CC[C@@H]1C[C@H](N(Cc2cc(C(F)(F)F)cc(C(F)(F)F)c2)C(C)=O)c2cc(C(F)(F)F)ccc2N1C(=O)OC(C)C
not listed: [1]
inactive: all other assays above

CCOC(=O)O[C@H](C)OC(=O)c1ccc2c(c1)cc(C(=O)NC1CCN(C(C)C)CC1)n2Cc1cc(-c2ccc(Cl)s2)on1
active: [1] 55.8 µM | [2] 81.9 µM | [10] 13.5 µM | [3] 80.9 µM | [6] 23.7 µM
inactive: [7] | [8] | [9]

Oc1ccc2ccccc2c1
active: [7] 36.9 µM | [8] 55.2 µM | [9] 61.7 µM
inactive: [2] | [3] | [5] | [6]

C[C@]12CC[C@@H]3c4ccc(O)cc4CC[C@H]3[C@@H]1CCC2=O
inactive: [6] | [7] | [8] | [9]

COCC(C)OCC(C)OCC(C)O (stereo not drawn)
inactive: [6] | [7] | [8] | [9]

CCCOC(=O)c1cc(O)c(O)c(O)c1
not listed: [4]
inactive: all other assays above

COc1cccc([C@H](O)C2CCN(CCc3ccc(F)cc3)CC2)c1OC
active: [7] 44.9 µM | [8] 34 µM
not listed: [2] | [5]
inactive: all other assays above

CCCCOC(=O)CC(CC(=O)OCCCC)(OC(C)=O)C(=O)OCCCC
not listed: [1] | [3] | [9]
inactive: all other assays above

CN1C(=O)CC[C@H]1c1cccnc1
not listed: [3] | [10]
inactive: all other assays above

Cc1cccc2ccccc12
not listed: [4]
inactive: all other assays above

CCCCCCCCN(C)CCCCCCCC
not listed: [3] | [4]
inactive: all other assays above

CC(C)(O)c1ccc(CNC(=O)c2cccnc2Oc2ccc3nonc3c2)cc1
not listed: [1] | [4] | [10]
inactive: all other assays above

CCCCCCCCCCCCO
not listed: [10]
inactive: all other assays above

O=C=NCCCCCCN=C=O
not listed: [4] | [9] | [10]
inactive: all other assays above
